Data published in PubChem BioAssay.
For some assays here: Entries with a potency or affinity are not part of this list. Activity calls are given as the source filed them.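 How the source made its calls, unless noted: active means calcium signal cut by more than 3 SD below the full-agonist control yet still positive, in both repeats and the earlier primary screen; inactive means the rest.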

Legend:
[1] = system: TRPC4 beta (transient receptor potential cation channel C4), mouse; experiment: TRPC4 cation channel opening, retest – cell-based, Fluo4 calcium, HEK293 TRPC4beta/mu-opioid, duplicates, 10 µM, confirmation (AID 2426;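 active means fluorescence ratio normalized to control raised more than 50% in primary screen plus both repeat runs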); conditions: Fluo4 calcium fluorescence, at 10 µM; stronger effect = higher value
[2] = system: transient receptor potential cation channel C4 beta (TRPC4), mouse; experiment: TRPC4 cation channel opening, second retest – cell-based, second round, Fluo4, HEK293 TRPC4beta/mu-opioid, 1 µM, confirmation (AID 2461;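 active means primary screen active and over 50% activation in each of two duplicate runs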); conditions: Fluo4 calcium fluorescence, at 1 µM; stronger effect = higher value
[3] = system: TRPC4 (transient receptor potential cation channel C4 beta), mouse; experiment: potentiation of DAMGO EC20 TRPC4 response – cell-based, second round, Fluo-4, HEK293 TRPC4beta/mu-opioid, 1 µM, confirmation (AID 2554;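 active means primary screen hit whose fluorescence ratio, in both repeats, exceeds the weak agonist control mean by 3 SD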); conditions: DAMGO EC20, Fluo-4 calcium flux, at 1 µM; stronger effect = higher value
[4] = system: TRPC4 beta (transient receptor potential cation channel C4), mouse; experiment: potentiation of DAMGO EC20 TRPC4 response – cell-based, Fluo-4, HEK293 TRPC4beta/mu-opioid, confirmation (AID 2555;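 active means primary screen hit whose calcium fluorescence ratio, in both repeats, exceeds the weak agonist control mean by 3 SD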); conditions: DAMGO EC20, Fluo-4 calcium flux, at 10 µM; stronger effect = higher value
[5] = target: Short transient receptor potential channel 4 (Mus musculus) (UniProt Q9QUQ5); experiment: blockers of DAMGO-evoked TRPC4 calcium flux – cell-based, Fluo4, HEK293 TRPC4beta/mu-opioid, confirmation (AID 2636); conditions: at 10 µM; stronger effect = higher value
Short transient receptor potential channel 4 (Mus musculus), sequence (Q9QUQ5 whole entry, looked up): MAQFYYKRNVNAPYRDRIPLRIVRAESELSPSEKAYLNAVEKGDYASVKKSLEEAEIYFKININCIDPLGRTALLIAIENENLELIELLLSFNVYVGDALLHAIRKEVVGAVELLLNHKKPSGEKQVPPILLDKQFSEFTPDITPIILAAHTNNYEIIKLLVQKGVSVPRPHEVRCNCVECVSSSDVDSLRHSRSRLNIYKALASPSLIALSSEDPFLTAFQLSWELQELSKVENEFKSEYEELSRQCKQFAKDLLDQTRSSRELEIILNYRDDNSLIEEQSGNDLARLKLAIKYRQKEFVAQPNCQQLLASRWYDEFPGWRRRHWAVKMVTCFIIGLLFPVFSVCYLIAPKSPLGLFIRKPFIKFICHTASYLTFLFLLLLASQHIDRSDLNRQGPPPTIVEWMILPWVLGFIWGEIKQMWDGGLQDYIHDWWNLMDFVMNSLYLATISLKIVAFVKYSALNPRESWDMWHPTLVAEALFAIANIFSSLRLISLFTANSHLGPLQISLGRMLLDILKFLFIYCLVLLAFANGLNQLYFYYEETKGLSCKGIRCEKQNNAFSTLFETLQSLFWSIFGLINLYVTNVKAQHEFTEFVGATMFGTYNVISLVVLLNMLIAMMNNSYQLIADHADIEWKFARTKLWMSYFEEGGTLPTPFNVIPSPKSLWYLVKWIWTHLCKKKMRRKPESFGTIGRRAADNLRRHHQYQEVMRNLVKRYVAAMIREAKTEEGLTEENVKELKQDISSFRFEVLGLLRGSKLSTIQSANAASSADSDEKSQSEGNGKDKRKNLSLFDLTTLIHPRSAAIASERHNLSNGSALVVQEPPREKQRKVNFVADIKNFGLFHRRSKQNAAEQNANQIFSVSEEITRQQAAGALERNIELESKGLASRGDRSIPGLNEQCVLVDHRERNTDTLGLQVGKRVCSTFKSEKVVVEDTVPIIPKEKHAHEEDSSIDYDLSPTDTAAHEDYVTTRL

[6] = target: Short transient receptor potential channel 4 (Mus musculus) (UniProt Q9QUQ5); experiment: blockers of DAMGO-evoked TRPC4 calcium flux – cell-based, second round, Fluo4, HEK293 TRPC4beta/mu-opioid, 1 µM, confirmation (AID 2637;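 active means calcium signal ratio cut to more than 3 SD under the fully stimulated control mean yet still positive, in both repeats and the primary screen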;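 on inhibition: percent of integrated ratio relative to wells lacking test compound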); conditions: at 1 µM; stronger effect = higher value
[7] = target: Short transient receptor potential channel 4 (Mus musculus) (UniProt Q9QUQ5); experiment: calcium entry via TRPC4 opening agents – cell-based, HEK293 TRPC4/mu-opioid, Fluo-4 calcium, dose response (AID 434937;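 active means primary screen activator hit with a dose response curve and TRPC4 channel activation at any tested dose; inactive means no activation, no dose response, or not a primary hit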)
[8] = target: Short transient receptor potential channel 4 (Mus musculus) (UniProt Q9QUQ5); experiment: potentiation of DAMGO-evoked TRPC4 calcium signal – cell-based, HEK293 TRPC4/mu-opioid, Fluo-4 calcium, EC20 DAMGO, dose response (AID 434941;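 active means earlier screen potentiator hit that boosts the TRPC4 ion channel at some dose, with a dose response; inactive means no potentiation, no dose response, or not a prior hit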;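 further: calcium entry triggered by an EC20 dose of DAMGO at the co-expressed mu-opioid receptor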)
[9] = target: Short transient receptor potential channel 6 (Mus musculus) (UniProt Q61143); experiment: TRPC6 blockade by TRPC4 inhibitor hits – cell-based, HEK293, membrane potential dye, duplicate, selectivity assay for TRPC4 inhibitor project, confirmation (AID 434948;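 active means active in primary screen and both duplicates, each dropping signal beyond three positive-control SD with fluorescence still positive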); conditions: HEK293 TRPC6, membrane potential dye fluorescence, at 10 µM, stimulated with maximal-effect acetylcholine; stronger effect = higher value
Short transient receptor potential channel 6 (Mus musculus), sequence (Q61143 whole entry, looked up): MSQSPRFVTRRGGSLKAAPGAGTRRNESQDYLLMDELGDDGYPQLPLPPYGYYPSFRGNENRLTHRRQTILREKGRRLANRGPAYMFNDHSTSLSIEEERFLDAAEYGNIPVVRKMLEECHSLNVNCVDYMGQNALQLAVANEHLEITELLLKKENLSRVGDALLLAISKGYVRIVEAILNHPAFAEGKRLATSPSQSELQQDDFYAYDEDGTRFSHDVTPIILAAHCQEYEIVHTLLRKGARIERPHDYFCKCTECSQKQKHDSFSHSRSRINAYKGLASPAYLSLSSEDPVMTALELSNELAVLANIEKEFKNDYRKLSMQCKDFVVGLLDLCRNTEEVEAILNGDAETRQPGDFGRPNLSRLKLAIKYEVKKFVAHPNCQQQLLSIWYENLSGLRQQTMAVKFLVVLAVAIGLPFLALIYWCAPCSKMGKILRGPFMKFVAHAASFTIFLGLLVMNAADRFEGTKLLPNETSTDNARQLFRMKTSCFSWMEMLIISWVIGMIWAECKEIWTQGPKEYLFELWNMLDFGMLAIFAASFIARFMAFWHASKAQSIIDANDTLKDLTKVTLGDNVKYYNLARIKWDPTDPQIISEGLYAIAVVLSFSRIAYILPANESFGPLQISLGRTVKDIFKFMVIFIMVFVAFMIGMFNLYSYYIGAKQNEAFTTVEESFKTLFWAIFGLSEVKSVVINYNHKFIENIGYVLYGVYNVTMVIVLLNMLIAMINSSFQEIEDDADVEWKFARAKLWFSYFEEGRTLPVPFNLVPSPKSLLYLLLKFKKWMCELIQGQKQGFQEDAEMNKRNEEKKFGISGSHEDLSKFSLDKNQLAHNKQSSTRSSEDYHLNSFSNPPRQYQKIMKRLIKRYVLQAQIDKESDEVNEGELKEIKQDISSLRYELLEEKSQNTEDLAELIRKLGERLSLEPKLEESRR

[10] = target: Short transient receptor potential channel 6 (Mus musculus) (UniProt Q61143); experiment: TRPC6 opening by TRPC4 activator hits – cell-based, HEK293, membrane potential dye, duplicate, selectivity assay for TRPC4 activator project, confirmation (AID 434950;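 active means membrane potential signal rise above negative control mean plus 3 SD in both duplicates, also active in the earlier TRPC4 screen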); conditions: HEK293 TRPC6, membrane potential fluorescence, at 10 µM; activation: stronger effect = higher value; outcome: activation
[11] = target: Short transient receptor potential channel 6 (Mus musculus) (UniProt Q61143); experiment: positive modulators of mouse TRPC6 channel – HEK293 cells, membrane potential dye, duplicate, selectivity assay for TRPC4 potentiator project, confirmation (AID 434952;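 active means compound raising the membrane signal above positive-control mean plus 3 SD in both repeats, and a primary screen hit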); conditions: HEK293 TRPC6, membrane potential dye fluorescence, at 10 µM, maximal acetylcholine added after compound; stronger effect = higher value
[12] = target: Short transient receptor potential channel 4 (Mus musculus) (UniProt Q9QUQ5); experiment: calcium flux activators in TRPC4/5HT1a cells, counter-screen for TRPC4 activator project, cell-based, second counter screen, HEK293 TRPC4/5HT1a, Fluo-4 (AID 434977;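 active means calcium signal rise above buffer-control mean plus 5 SD in both duplicates, and also a hit in the primary screen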); conditions: Fluo-4 calcium flux, at 10 µM; stronger effect = higher value
[13] = serotonin-gated TRPC4 signal block – cell-based, second counter screen, HEK293 TRPC4/5HT1a, Fluo-4, counter-screen for TRPC4 inhibitor project, confirmation (AID 434978;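 active means primary screen active whose calcium signal fell more than 3 SD beyond the full-serotonin control mean in both duplicate plates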;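 on outcome: serotonin given first at submaximal then at maximal dose after compound preincubation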); conditions: Fluo-4 calcium flux, at 10 µM, serotonin added to trigger calcium flux; stronger effect = higher value
[14] = system: TRPC4 (mouse), co-expressed with 5HT1a in HEK293; experiment: enhancement of serotonin-evoked TRPC4 response – cell-based, second counter screen, HEK293 TRPC4/5HT1a, Fluo-4, counter-screen for TRPC4 potentiator project, confirmation (AID 434979;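 active means signal rise over 3 SD above mean of control wells given weak agonist, in both repeats and first screen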); conditions: Fluo-4 calcium flux, at 10 µM, serotonin added at its EC20 dose; stronger effect = higher value
[15] = nonspecific calcium rise without TRPC4 – cell-based, HEK293 mu-opioid receptor line, counter-screen for TRPC4 activator project, confirmation (AID 449723;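 active means hit in primary screen, with calcium signal over 5 SD above buffer well mean in both duplicates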;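 further: counter screen cells carry the mu-opioid receptor alone and lack TRPC4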); conditions: HEK293 mu-opioid cells, Fluo-4 calcium fluorescence, at 10 µM; stronger effect = higher value
[16] = nonspecific potentiation of DAMGO calcium response – cell-based, HEK293 mu-opioid receptor line, counter-screen for TRPC4 allosteric potentiator project, confirmation (AID 449724;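 active means calcium signal rise more than 3 SD above the low-dose agonist control mean, in both duplicate plates and the primary screen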); conditions: HEK293 mu-opioid receptor cells, Fluo-4 calcium flux, at 10 µM, compound added before EC20 DAMGO stimulus; stronger effect = higher value

Compound | outcome [1] | outcome [2] | outcome [3] | outcome [4] | inhibition [5] | outcome [6] | outcome [7] | outcome [8] | outcome [9] | outcome [10] | outcome [11] | outcome [12] | inhibition [13] | outcome [14] | outcome [15] | outcome [16] | inhibition [6] | outcome [5] | inhibition [9] | outcome [13]
CC(C)Sc1nc2sc3c(c2c2nnc(SCC(=O)NCc4ccco4)n12)CCCC3 | inactive | inactive | inactive | inactive | 78% (active) | inactive | inactive | inactive | inactive | inactive | inactive | inactive | 16.9% (active) | inactive | inactive | inactive |  |  |  | 
CCCSc1nc(N)nc(-c2cccs2)c1C#N | inactive | inactive | inactive | inactive | 89% (active) |  | inactive | inactive | inactive | inactive | inactive | inactive | 36.8% (active) | inactive | inactive | inactive | 50% (active) |  |  | 
Cc1cc(Br)c(NC(=O)CN(C)CCOc2ccccc2)c(Br)c1 | inactive | inactive | inactive | inactive | 81% (active) | inactive | inactive | inactive | inactive | inactive | inactive | inactive | 45.2% (active) | inactive | inactive | inactive |  |  |  | 
CC(C)(C)Cc1nc2ccccc2n1CCc1ccccc1 | inactive | inactive | inactive | inactive | 82% (active) |  | inactive | inactive | inactive | inactive | inactive | inactive | 17.2% (active) | inactive | inactive | inactive | 64% (active) |  |  | 
COc1cc(CNCCCN2CCOCC2)cc(Br)c1OCc1ccc(Cl)cc1 | inactive | inactive | inactive | inactive |  | inactive | inactive | inactive |  | inactive | inactive | inactive | 23.6% (active) | inactive | inactive | inactive |  | inactive | 51% (active) | 
COc1ccc(/C=C2/SC(=S)N(CCCC(=O)Nc3ccccc3C(=O)O)C2=O)cc1 | inactive | inactive | inactive | inactive | 81% (active) |  | inactive | inactive | inactive | inactive | inactive | inactive | 36.7% (active) | inactive | inactive | inactive | 48% (active) |  |  | 
COc1ccc(Nc2nc(NCC3CCCO3)c3ccccc3n2)c(OC)c1 (centres undefined) | inactive | inactive | inactive | inactive | 93% (active) |  | inactive | inactive |  | inactive | inactive | inactive | 41.4% (active) | inactive | inactive | inactive | 50% (active) |  | 5.5% (active) | 
Nc1c2c(nc3ccccc13)N(c1ccccc1)CC2 | inactive | inactive | inactive | inactive | 77% (active) | inactive | inactive | inactive |  | inactive | inactive | inactive | 31.2% (active) | inactive | inactive | inactive |  |  | 26% (active) | 
c1ccc(NC(=NCc2ccco2)c2ccccc2)cc1 | inactive | inactive | inactive | inactive | 94% (active) |  | inactive | inactive | inactive | inactive | inactive | inactive |  | inactive | inactive | inactive | 45% (active) |  |  | inactive
CCCCn1c2ccccc2c2nnc(SCCN3CCCCC3)nc21 | inactive | inactive | inactive | inactive | 84% (active) | inactive | inactive | inactive |  | inactive | inactive | inactive | 31.3% (active) | inactive | inactive | inactive |  |  | 44.5% (active) | 
Cc1nn(-c2ccccc2)c(Cl)c1CN(C(=O)CCl)c1ccc(Cl)cc1 | inactive | inactive | inactive | inactive | 93% (active) |  | inactive | inactive | inactive | inactive | inactive | inactive | 2.77% (active) | inactive | inactive | inactive | 69% (active) |  |  | 
COc1cccc(C(CNC(=O)C(c2ccccc2)c2ccccc2)N(C)C)c1 (centres undefined) | inactive | inactive | inactive | inactive | 89% (active) | inactive | inactive | inactive | inactive | inactive | inactive | inactive |  | inactive | inactive | inactive |  |  |  | inactive
CCN(CC)C(=O)C1CCCN(Cc2cccc(Oc3ccccc3)c2)C1 (centres undefined) | inactive | inactive | inactive | inactive | 93% (active) |  | inactive | inactive | inactive | inactive | inactive | inactive | 25.7% (active) | inactive | inactive | inactive | 53% (active) |  |  | 
COc1ccc([N+](=O)[O-])cc1NCc1ccco1 | inactive | inactive | inactive | inactive | 69% (active) | inactive | inactive | inactive | inactive | inactive | inactive | inactive |  | inactive | inactive | inactive |  |  |  | inactive
